Source: publication PMC12136788
Over roughly 5,800 sequences, “enrichment r” has its median near 0.68; the highest 2% begin near 11. Only a sample is shown.

B1: ENSG00000124766:be:win_3701|3pUTR|ENSG00000124766|bound_else_gene|NA|bound_elsewhere_windowed (ssRNA)
RNA: GGGAGUUCUACAGUCCGACGAUCUCAGGUUUAUAGCUGUUGUGUUUAAAAAUUGAAAAAAGUGGAAAACAUCUUUGUACAUUUAAGUCUGUAUUAUAAUAAGCAAAAAGAUUGUGUGUAUGUAUGUUUAAUAUAACAUGACAGCAACAGAGGAUUGAGCAUCA
B2: chr4:1716041:1716142:-|3pUTR|ENSG00000168936|msi1|total|mutant (ssRNA)
RNA: GGGAGUUCUACAGUCCGACGAUCAGGCUUCCCCGAGCGCUCAGCAGGUGAAGGCAGCAGGGGCCAUGGCCGGGAGCCAGGCCCCGCUUUGAACUGAGUUUCAAGGGCUGCCAAAGAGGGGCAGUGGGUUGGGGUUGUUUUUACCAACAGAGGAUUGAGCAUCA
B3: chr6:158785413:158785514:-|CDS|ENSG00000092820|msi1|FALSE|unique (ssRNA)
RNA: GGGAGUUCUACAGUCCGACGAUCGAGCUCAUCCAGGACAUCACCCAGAAACUUUUCUUCCUCCAAGUGAAGGAAGGAAUCCUUAGCGAUGAGAUCUACUGCCCCCCUGAGACUGCCGUGCUCUUGGGGUCCUACGCUGUGCAGCAACAGAGGAUUGAGCAUCA
B4: chr10:113876644:113876745:+|CDS|ENSG00000196865|msi1|total|mutant (ssRNA)
RNA: GGGAGUUCUACAGUCCGACGAUCGGUUAAUGAUGCAGAUGCCAGCCUUUGGCAAGAACCCGAAGUUUCCUGCUGGCCAACUCCCGUCAUACUUGGACCUCGUGGAAACAUGUUGUUUUCUUUGAUUGGAGAGGGACACAAAGACAACAGAGGAUUGAGCAUCA
B5: chr1:212686416:212686790:-|three_prime_utr|ENSG00000123685|control|control|control (ssRNA)
RNA: GGGAGUUCUACAGUCCGACGAUCUUGUGCAGAUCCAGCAUGGAGGCCACCCUCAGGAGUGACUUCUCAUCCACCCUGGCAGCUAGUAGGUUCUGCUGUUAUGCAGAGCCAUUUCCUCUAGAAUUUGGAUAAUAAAGAUGCUUACAACAGAGGAUUGAGCAUCA
B6: ENSG00000184117:stop:overlap|stop_codon|ENSG00000184117|stop_codon|NA|stop_codon (ssRNA)
RNA: GGGAGUUCUACAGUCCGACGAUCUGGGCAACUGGAACACGUGGUAUGGGGAGCAGGACCAGGCAGGUCAUUCCUGGUUUUGGUAGAUUUCUAUCCAUACAGUACUUUUGCCAUUUCCUUUGGGAAAAAGACCUUUAAACCAUACAACAGAGGAUUGAGCAUCA
B7: chr20:32237940:32238012:+|3pUTR|ENSG00000101346|msi1_unk|total|mutant (ssRNA)
RNA: GGGAGUUCUACAGUCCGACGAUCUUUCAAAGAUACAAAUAUUUACACCGUUUUAAUCAUGUAAUAUAUACAAUUUAAUGUCCCCGUGUUUUACUUAACCGUGUAUCAUGUUUUCCCUGUUGGUAUGCCGCCUGGAUAAAUGCUCAACAGAGGAUUGAGCAUCA
B8: chr4:152882748:152882856:+|CDS|ENSG00000164144|unk|FALSE|unique (ssRNA)
RNA: GGGAGUUCUACAGUCCGACGAUCCAGAAACUGCUGGCUAAAAAUGGAGAGACUCUUCUUGGGGCCAUUAAUUUUUUCAUUGCUAGUGUGAACACUUUGGUGAAUAAAACCAUUGAAGAUACAUUAAUGACUGUGAAACAGUAUCAACAGAGGAUUGAGCAUCA
B9: chrX:13662881:13662996:+|CDS|ENSG00000176896|unk|total|mutant (ssRNA)
RNA: GGGAGUUCUACAGUCCGACGAUCUCGAAUUCUCUGUCUUCCCAAGACGUUGCAAAACUCAGUGAAAUGAUUGUGCCUGAAAACCGAGCCAUUCAAUUGAAACCUAAGGAAGAGCAUUUUGGGGAUGGUGACCCUGAAUCCACUCAACAGAGGAUUGAGCAUCA
B10: chr10:116672031:116672132:-|3pUTR|ENSG00000165868|msi1|total|mutant (ssRNA)
RNA: GGGAGUUCUACAGUCCGACGAUCCCUUUCCUGCCUUGCAUUAAUGCUAUCUCCCUGUGUACUGUUUCUCUUAAAUGAGCAGACCGAAAUCUGCAGUGUUGGCAGACCGGUGAUGGAGAGGAUGAUAAUUUUAUCUUCUGGCCACAACAGAGGAUUGAGCAUCA
B11: chr2:121605696:121605828:-|CDS|ENSG00000074054|unk|FALSE|unique (ssRNA)
RNA: GGGAGUUCUACAGUCCGACGAUCGAUAGACUAUUUCUCAGACAAACAGAAGUCUGCUGACCUUGAGCAUGACCAGACCAUGUUAGAUAAACUUGUGGAUGGACUUGCUACCUCUUGGGUGAACUCUAGCAAUUACAAGGUAAGCAACAGAGGAUUGAGCAUCA
B12: chr17:64498535:64498649:-|3pUTR|ENSG00000108654|unk|FALSE|unique (ssRNA)
RNA: GGGAGUUCUACAGUCCGACGAUCUUAAACUGAGGCUUUAAUUGAUGUUAAUGCCUUAUGUCAAAUGUAAAGUUAGAAUUUGCUAGGGCUGGGAUAGGGAGUGAUAUUUCUAGGACUUAGACAUUGAAAACUAAUUCAGCCUGUCAACAGAGGAUUGAGCAUCA
B13: ENSG00000124766:be:win_2101|3pUTR|ENSG00000124766|bound_else_gene|NA|bound_elsewhere_windowed (ssRNA)
RNA: GGGAGUUCUACAGUCCGACGAUCUGCCCCCUCUGCAGCCGGAGGAGGAGAUGUUGAGGGGAGGAGGCCAGCCAGUGUGACCGGCGCUAGGAAAUGACCCGAGAACCCCGUUGGAAGCGCAGCAGCGGGAGCUAGGGGCGGGGGCAACAGAGGAUUGAGCAUCA
B14: chr4:75812186:75812332:+|CDS|ENSG00000138768|unk|total|mutant (ssRNA)
RNA: GGGAGUUCUACAGUCCGACGAUCAGAGCAGCUGGAUUCAUCUAACCGUACCAUUGCCAUUUUACAAACUGAGAAAGACAAACCCGAGUUGGAAAUUACAGAUUCUAAAAAAGAACAAGAUGAUCUCUUGGUGCUCUUGGCCGACAACAGAGGAUUGAGCAUCA
B15: ENSG00000198589:be:win_7451|CDS|ENSG00000198589|bound_else_gene|NA|bound_elsewhere_windowed (ssRNA)
RNA: GGGAGUUCUACAGUCCGACGAUCUGAGUCCAUUGAUGUUCACAGACAAAGCCCAGCAGGAUGUUAUCAUGGUCCUCAAGUUUCCCUCCAACUCCCCUGUUACUCACGUGGCAGCCAACACCCAGCCUGGUUUGGCAACUCCCGCAACAGAGGAUUGAGCAUCA
B16: chr4:75597091:75597192:-|CDS|ENSG00000138769|unk|total|mutant (ssRNA)
RNA: GGGAGUUCUACAGUCCGACGAUCUAUAAACUAUUUAAAAUAAAAGGCUCAAAAAUUGAUGGAGAAAAAGCUGAAAAAGGCAACCGAGCUUCAAAUGCCAGCUGUCUCCAUGACAGCCGGACAAGCCACAACAAAACCGUGCCUCAACAGAGGAUUGAGCAUCA
B17: chr17:82078764:82078865:-|3pUTR|ENSG00000169710|msi1_unk|FALSE|overlapping (ssRNA)
RNA: GGGAGUUCUACAGUCCGACGAUCCCGUGGGGUCUGCGCUUGGUCUUUCUGUGCUUGGAUUUGCAUAUUUAUUGCAUUGCUGGUAGAGACCCCCAGGCCUGUCCACCCUGCCAAGACUCCUCAGGCAGCGUGUGGGUCCCGCACCAACAGAGGAUUGAGCAUCA
B18: ENSG00000136451:be:win_1451|CDS_3pUTR|ENSG00000136451|bound_else_gene|NA|bound_elsewhere_windowed (ssRNA)
RNA: GGGAGUUCUACAGUCCGACGAUCCUCCAAUGAAUCUACCCACACCUAUGACAUUAGCCGCCCCUCUCAAUAUAGCAAUGAGACCUGUAGAGAGCAUGCCUUUCUUGCCCCAAGCUUUGCCUACAUCACCGCCUUGGUAAACAGCAACAGAGGAUUGAGCAUCA
B19: chr5:173316791:173316892:-|3pUTR|ENSG00000113739|msi1|FALSE|unique (ssRNA)
RNA: GGGAGUUCUACAGUCCGACGAUCGGAAACCUUAUACCCAGAGGAAAAUACACACCUGGGGAGUACAUUUGACAAAUUUCCCUUAGGAUUUCGUUAUCUCACCUUGACCCUCAGCCAAGAUUGGUAAAGCUGCGUCCUGGCGAUCAACAGAGGAUUGAGCAUCA
B20: ENSG00000064393:stop:overlap|stop_codon|ENSG00000064393|stop_codon|NA|stop_codon (ssRNA)
RNA: GGGAGUUCUACAGUCCGACGAUCUCUCCCUGGAGAGUGGUUUUCCUGCUUUUCUGCUGCUAGAAAUGUUGCUGUAUGGGAGCUAGUACAAUAGAAAGUGCCCAGUGACUGCAGGCGACCCUUACCGAGGAUUUUAUUCAAGUACAACAGAGGAUUGAGCAUCA
B21: ENSG00000198589:be:win_4201|CDS|ENSG00000198589|bound_else_gene|NA|bound_elsewhere_windowed (ssRNA)
RNA: GGGAGUUCUACAGUCCGACGAUCGAAGCCUCUGUGACAUUUUUGCAGAGGCUAAUUAGCCUUGUGGAUGUGCUUAUAUUUGCAAGUUCUCUUGGCUUUACUGAAAUUGAAGCUGAAAAAAGUAUGUCAUCUGGAGGAAUUUUGCAACAGAGGAUUGAGCAUCA
B22: chr9:37126384:37126485:+|CDS|ENSG00000147905|unk|total|mutant (ssRNA)
RNA: GGGAGUUCUACAGUCCGACGAUCUAUCGAGAUGAGUCAUCCCGUGAACUGAGUGUUGACCGUGAGGUGGAAUUUCAACUCUACCGCCAAAUUCAUUAUGCCCAAGAUCUUGAUGAUGUCAUCAGGGAGGAAGAGCAUGAAGAACAACAGAGGAUUGAGCAUCA

The binders below were run against T1, UNK ZnF1-6 (called full-length) (human, UniProt Q9C0B0 30-357) (assay: nsRBNS (natural sequence RNA bind-n-seq); RBNS binding buffer (assumed for nsRBNS): 25 mM Tris pH 7.5, 150 mM KCl, 3 mM MgCl2, 0.01% Triton X-100, 500 ug/ml BSA, 20 U/ml SUPERase-In, 4 C; UNK is unkempt and MSI1 is Musashi-1; names of the RNAs are library labels; protein concentration not given here; high values mean tight binding).
T1 sequence: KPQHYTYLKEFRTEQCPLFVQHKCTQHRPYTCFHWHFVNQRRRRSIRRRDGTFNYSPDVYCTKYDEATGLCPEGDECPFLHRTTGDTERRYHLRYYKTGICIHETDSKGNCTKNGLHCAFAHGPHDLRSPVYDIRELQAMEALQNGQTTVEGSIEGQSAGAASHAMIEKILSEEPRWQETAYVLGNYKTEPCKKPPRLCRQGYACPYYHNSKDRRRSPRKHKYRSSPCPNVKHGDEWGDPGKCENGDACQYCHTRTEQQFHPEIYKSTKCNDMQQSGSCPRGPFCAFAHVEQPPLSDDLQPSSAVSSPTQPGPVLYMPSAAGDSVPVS

Binder	binding signal
B1	0.65 enrichment R
B2	0.696 enrichment R
B3	0.521 enrichment R
B4	0.577 enrichment R
B5	0.63 enrichment R
B6	0.898 enrichment R
B7	0.548 enrichment R
B8	0.365 enrichment R
B9	0.441 enrichment R
B10	0.548 enrichment R
B11	0.726 enrichment R
B12	0.878 enrichment R
B13	1.41 enrichment R
B14	0.434 enrichment R
B15	0.743 enrichment R
B16	0.872 enrichment R
B17	0.749 enrichment R
B18	1.48 enrichment R
B19	0.601 enrichment R
B20	0.569 enrichment R
B21	0.355 enrichment R
B22	0.413 enrichment R
